Reference: PubChem BioAssay (EPA / NIEHS)
Active and inactive are the calls of the source. The calls were made as follows: active = hit-call score of the fitted dose curve at least 0.9, where 1 is the maximum; inactive = score below 0.9.

read-out: CYP3A5 (gene 1577); experiment: LTEA_HepaRG_CYP3A5: Life Technologies and Expression Analysis (LTEA) Assay for CYP3A5 using HepaRG (AID 2283493); conditions: mRNA level, 48 h; actives raise or lower the signal
How it was run: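 mRNA induction or loss of CYP3A5 assessed in HepaRG after 48 h dosing, 100 uM top concentration, duplicate wells; TaqMan qRT-PCR with ACTB, GAPDH, POLR2A normalization; 0.5% DMSO as negative control.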

Structure (SMILES)	outcome	AC50
Cc1c(COC(=O)[C@@H]2[C@H](/C=C(\Cl)C(F)(F)F)C2(C)C)cccc1-c1ccccc1	inactive	
Nc1c(Cl)c(Cl)nc(C(=O)O)c1Cl	inactive	
CC(C)NC(=O)N1CC(=O)N(c2cc(Cl)cc(Cl)c2)C1=O	inactive	
Cn1c(-c2ccccc2)cc(-c2ccccc2)[n+]1C		79 µM (active)
COC(=O)c1c(C(F)F)nc(C(F)(F)F)c(C2=NCCS2)c1CC(C)C	inactive	
Clc1nc(Cl)nc(Nc2ccccc2Cl)n1	inactive	
COc1cc(OC)nc(NC(=O)NS(=O)(=O)c2ncccc2OCC(F)(F)F)n1	inactive	
Cc1cc(C)nc(Nc2ccccc2)n1	inactive	
O=c1n(Cl)c(=O)n(Cl)c(=O)n1Cl	inactive	
CSC(=O)c1c(C(F)F)nc(C(F)(F)F)c(C(=O)SC)c1CC(C)C	inactive	
C=C(C)CN(CC)c1c([N+](=O)[O-])cc(C(F)(F)F)cc1[N+](=O)[O-]	inactive	
CCOc1cc(C(C)(C)C)ccc1C1COC(c2c(F)cccc2F)=N1 (configuration not stated)	inactive	
O=C(Nc1ccccc1-c1ccc(Cl)cc1)c1cccnc1Cl	inactive	
COP(=O)(OC)O/C(C)=C/C(=O)N(C)C	inactive	
CC(C)Nc1nc(Cl)nc(NC(C)C)n1	inactive	
COP(=S)(OC)Oc1ccc([N+](=O)[O-])c(C)c1	inactive	
COP(=S)(OC)SCn1nnc2ccccc2c1=O	inactive	
C=CCOC(=O)C(C)(C)OC(=O)c1cc(-n2c(=O)cc(C(F)(F)F)n(C)c2=O)ccc1Cl	inactive	

Structure (SMILES)	outcome	AC50
CNC(=O)N(C)c1nnc(C(C)(C)C)s1	inactive	
CCSC(=O)N1CCCCCC1	inactive	
CC(C)C1(C)N=C(c2ncccc2C(=O)O)NC1=O (configuration not stated)	inactive	
Nc1cnn(-c2ccccc2)c(=O)c1Cl	inactive	
CC(C)N1C(=O)N(c2ccccc2)CSC1=NC(C)(C)C	inactive	
COC(=O)NS(=O)(=O)c1ccc(N)cc1	inactive	
Nc1c(Cl)c(F)nc(OCC(=O)O)c1Cl	inactive	
Clc1cccc(C(Cl)(Cl)Cl)n1	inactive	
Cc1cnc(C2=NC(C)(C(C)C)C(=O)N2)c(C(=O)O)c1 (configuration not stated)	inactive	
CS(=O)(=O)c1ccc(C(=O)C2C(=O)CCCC2=O)c([N+](=O)[O-])c1	inactive	
O=C(O)c1c(Cl)ccc2cc(Cl)cnc12	inactive	
COC(=O)NC(=S)Nc1ccccc1NC(=S)NC(=O)OC	inactive	
CNC(=O)Oc1cccc2ccccc12	inactive	
COC(=O)N(C(=O)N1CO[C@@]2(C(=O)OC)Cc3cc(Cl)ccc3C2=N1)c1ccc(OC(F)(F)F)cc1	inactive	
CC(C)Oc1cccc(NC(=O)c2ccccc2C(F)(F)F)c1	inactive	
CN=C=S	inactive	
CCC(C)n1c(=O)[nH]c(C)c(Br)c1=O (configuration not stated)		20.4 µM (active)
CO/N=C(/C1=NOCCO1)c1ccccc1Oc1ncnc(Oc2ccccc2Cl)c1F		23.3 µM (active)

read-out: Fatty Acid-Binding Protein 1 (FABP1), FABP1 (gene 2168); experiment: LTEA_HepaRG_FABP1: Life Technologies and Expression Analysis (LTEA) Assay for Fatty Acid-Binding Protein 1 (FABP1) using HepaRG (AID 2283494); conditions: mRNA level, 48 h; actives raise or lower the signal
How it was run: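 Differentiated human HepaRG cells exposed 48 h in serum-free induction medium to eight half-log concentrations up to 100 uM (0.5% DMSO), duplicate. FABP1 mRNA by qRT-PCR, normalised to ACTB, GAPDH, POLR2A; bidirectional fitting against DMSO.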

Structure (SMILES)	AC50	outcome
Cc1c(COC(=O)[C@@H]2[C@H](/C=C(\Cl)C(F)(F)F)C2(C)C)cccc1-c1ccccc1	35 µM (active)	
Nc1c(Cl)c(Cl)nc(C(=O)O)c1Cl		inactive
CC(C)NC(=O)N1CC(=O)N(c2cc(Cl)cc(Cl)c2)C1=O	13.2 µM (active)	
Cn1c(-c2ccccc2)cc(-c2ccccc2)[n+]1C	21.9 µM (active)	
COC(=O)c1c(C(F)F)nc(C(F)(F)F)c(C2=NCCS2)c1CC(C)C		inactive
Clc1nc(Cl)nc(Nc2ccccc2Cl)n1		inactive
COc1cc(OC)nc(NC(=O)NS(=O)(=O)c2ncccc2OCC(F)(F)F)n1		inactive
Cc1cc(C)nc(Nc2ccccc2)n1		inactive
O=c1n(Cl)c(=O)n(Cl)c(=O)n1Cl		inactive
CSC(=O)c1c(C(F)F)nc(C(F)(F)F)c(C(=O)SC)c1CC(C)C	9.87 µM (active)	
C=C(C)CN(CC)c1c([N+](=O)[O-])cc(C(F)(F)F)cc1[N+](=O)[O-]	50 µM (active)	
CCOc1cc(C(C)(C)C)ccc1C1COC(c2c(F)cccc2F)=N1 (configuration not stated)	6.69 µM (active)	
O=C(Nc1ccccc1-c1ccc(Cl)cc1)c1cccnc1Cl	33.9 µM (active)	
COP(=O)(OC)O/C(C)=C/C(=O)N(C)C		inactive
CC(C)Nc1nc(Cl)nc(NC(C)C)n1	19.2 µM (active)	
COP(=S)(OC)Oc1ccc([N+](=O)[O-])c(C)c1		inactive
COP(=S)(OC)SCn1nnc2ccccc2c1=O		inactive
C=CCOC(=O)C(C)(C)OC(=O)c1cc(-n2c(=O)cc(C(F)(F)F)n(C)c2=O)ccc1Cl		inactive

Structure (SMILES)	AC50	outcome
CNC(=O)N(C)c1nnc(C(C)(C)C)s1		inactive
CCSC(=O)N1CCCCCC1		inactive
CC(C)C1(C)N=C(c2ncccc2C(=O)O)NC1=O (configuration not stated)		inactive
Nc1cnn(-c2ccccc2)c(=O)c1Cl		inactive
CC(C)N1C(=O)N(c2ccccc2)CSC1=NC(C)(C)C	44.8 µM (active)	
COC(=O)NS(=O)(=O)c1ccc(N)cc1		inactive
Nc1c(Cl)c(F)nc(OCC(=O)O)c1Cl		inactive
Clc1cccc(C(Cl)(Cl)Cl)n1		inactive
Cc1cnc(C2=NC(C)(C(C)C)C(=O)N2)c(C(=O)O)c1 (configuration not stated)		inactive
CS(=O)(=O)c1ccc(C(=O)C2C(=O)CCCC2=O)c([N+](=O)[O-])c1		inactive
O=C(O)c1c(Cl)ccc2cc(Cl)cnc12		inactive
COC(=O)NC(=S)Nc1ccccc1NC(=S)NC(=O)OC		inactive
CNC(=O)Oc1cccc2ccccc12		inactive
COC(=O)N(C(=O)N1CO[C@@]2(C(=O)OC)Cc3cc(Cl)ccc3C2=N1)c1ccc(OC(F)(F)F)cc1	40 µM (active)	
CC(C)Oc1cccc(NC(=O)c2ccccc2C(F)(F)F)c1		inactive
CN=C=S		inactive
CCC(C)n1c(=O)[nH]c(C)c(Br)c1=O (configuration not stated)	24.6 µM (active)	
CO/N=C(/C1=NOCCO1)c1ccccc1Oc1ncnc(Oc2ccccc2Cl)c1F	19.8 µM (active)	
